Screening data from PubChem.
Shown is part of a subset that was picked to be rich in hits.
TbREL1 inh: TbREL1 RNA ligase inhibitors, primary screen, biochemical, FRET fluorescence; RNA-editing ligase 1, mitochondrial (Trypanosoma brucei brucei), P86926; TbREL1 RNA ligation; inhibition, % at 9.66 µM; 0.49% of 89,000 active;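 active means inhibition above the mean inhibition across all screened compounds plus 3 SD, cut at about 11% in these data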;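 further: 0% = plate median of test wells and 100% = NSC42067 control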
Target sequence (P86926 whole entry, looked up): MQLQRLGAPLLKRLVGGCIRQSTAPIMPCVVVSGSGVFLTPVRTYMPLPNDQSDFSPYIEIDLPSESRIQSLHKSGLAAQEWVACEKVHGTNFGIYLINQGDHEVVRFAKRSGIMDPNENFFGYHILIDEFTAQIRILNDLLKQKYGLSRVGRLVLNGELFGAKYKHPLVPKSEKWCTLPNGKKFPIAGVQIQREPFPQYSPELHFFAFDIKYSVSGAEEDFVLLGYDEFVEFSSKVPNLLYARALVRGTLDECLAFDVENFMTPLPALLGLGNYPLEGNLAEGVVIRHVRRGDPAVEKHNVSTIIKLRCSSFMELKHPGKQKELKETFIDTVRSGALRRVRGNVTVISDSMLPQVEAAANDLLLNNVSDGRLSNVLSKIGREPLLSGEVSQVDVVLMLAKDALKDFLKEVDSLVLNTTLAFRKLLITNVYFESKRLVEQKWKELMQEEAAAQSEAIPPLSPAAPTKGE
TbREL1 confirm: TbREL1 RNA ligase inhibitors, confirmation, biochemical, FRET fluorescence, triplicate. shares compounds with TbREL1 inh. TbREL1 RNA ligation. inhibition, % at 9.66 µM. 37% of 390 active. AID 1117282, 2014;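 active means mean inhibition across replicates above a set limit taken from the earlier primary screen, cut at about 11% in these data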;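 further: 0% = REL1 with substrate and DMSO and 100% = REL1 plus control inhibitor NSC42067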
Numbers without * were called inactive.

SMILES | TbREL1 inh | others
[O-]c1ccccc1-[n+]1c(-c2ccccc2)cc(-c2ccccc2)cc1-c1ccccc1 | 8
O=[N+]([O-])c1cccc(NP(=O)(N2CC2)N2CC2)c1 | -2
O=C1CC(=O)N(Cc2ccccc2)C(=S)N1 | 2
Fc1ccc(N2Cc3ccccc3-n3nncc3C2)cc1 | -1
COC(=O)c1c(N)n(Cc2ccc(OC)cc2)c2nc3ccccc3nc12 | 0
Nc1c(C(=O)NC2CCCC2)c2nc3ccccc3nc2n1CC1CCCO1 (stereo not drawn) | 27* | TbREL1 confirm=12*
Brc1ccc2c(c1)-n1nncc1CN(CC1CCCCC1)C2 | -1
Brc1ccc(-[n+]2c(-c3ccccc3)cc(-c3ccccc3)cc2-c2ccccc2)cc1 | 12* | TbREL1 confirm=4
O=C1NC(=O)C(=Cc2ccc(-c3ccc(F)cc3O)o2)C(=O)N1 | 16* | TbREL1 confirm=15*
CCCOC(=O)c1ccc(-[n+]2c(-c3ccccc3)cc(-c3ccccc3)cc2-c2ccccc2)cc1 | 10
C[C@H](NC(=O)OCc1ccccc1)C(=O)NC(Cc1ccccc1)P(=O)(Oc1ccccc1)Oc1ccccc1 (stereo partly drawn) | 3
O=C(N/N=C\C1C(=O)NC(=S)N(c2ccccc2)C1=O)c1ccc(O)cc1 (stereo not drawn) | 3
O=C(Cn1ccc2ccccc2c1=O)NCC(=O)N1CCC2(CC1)OCCO2 | 11*
COCCn1c(O)c(/C=N/NC(=O)CSC(=S)N2CCCC2)c(=O)[nH]c1=S | 3
CN(C)S(=O)(=O)c1cc(NC(=O)COC(=O)Cc2ccccc2)ccc1Cl | -1
CCCC(C)C(=O)NC1CCSC1=O (stereo not drawn) | 0
O=C(CNCc1c(F)cccc1F)N1CCC2(CC1)OCCO2 | 1
COC(=O)C1=C(c2cc3ccccc3o2)C[C@@H]2CC[C@H]1N2C(=O)NCCCOC(C)C | 0
CCCCNC(=O)c1c(N)n(CCCOC)c2nc3ccccc3nc12 | 12* | TbREL1 confirm=34*
Cc1cc(/C=C2\C(=O)NC(=O)N(Cc3ccco3)C2=O)c(C)n1-c1ccc(C(=O)O)cc1 | 16* | TbREL1 confirm=3
Cc1ccc(C(O)(C(=O)OC(C)C)C(O)c2ccc(F)cc2)cc1 (stereo not drawn) | 3
CCCCNC(=O)NC(C(N)=O)P(=O)(OCC)OCC (stereo not drawn) | 3
COCCCn1c(N)c(C(=O)OCCOC)c2nc3ccccc3nc21 | 8
CC(NC(=O)OCc1ccccc1)[P+](=O)O (stereo not drawn) | 0
CN1CCC(n2nccc2N)CC1 | 1
SMILES | TbREL1 inh | others
Cc1ccc(-n2c(C)cc(/C=C3/C(=O)NC(=O)N(Cc4ccco4)C3=O)c2C)cc1 | -1
Cc1csc(=N)n1Cc1ccccc1 | -1
Cc1cccc(C)c1-n1nnnc1C(C1CC1)N1CCC(n2c(=O)[nH]c3ccccc32)CC1 (stereo not drawn) | 2
Cc1cc(Oc2cc(NN3CCCCC3)c([N+](=O)[O-])cc2[N+](=O)[O-])ccc1[N+](=O)[O-] | 3
C[n+]1c(-c2ccccc2)cc(CCCCc2cc(-c3ccccc3)[n+](C)c(-c3ccccc3)c2)cc1-c1ccccc1 | 13*
CCC(=NCc1cc(OC)cc(OC)c1)c1c(O)[nH]c(=O)[nH]c1=O | 0
Oc1ccccc1-[n+]1c(-c2ccccc2)cc(-c2ccccc2)cc1-c1ccccc1 | 0
Nc1ccnn1C1CCNCC1 | 23* | TbREL1 confirm=5
N#CC12c3ccccc3C(=O)N1Cc1cnnn1-c1ccccc12 (stereo not drawn) | 4
CN(C)Cc1c[nH]c2cc([N+](=O)[O-])ccc12 | 2
CCOc1cc(C2C(C#N)=C(N)Oc3c2c(=O)oc2ccccc32)ccc1OC(=O)c1cccs1 (stereo not drawn) | 0
O=C(CCCCCn1c(=S)[nH]c2ccccc2c1=O)N1CCC2(CC1)OCCO2 | -6
C1=CC(Cc2cncs2)c2ccccc21 (stereo not drawn) | 0
COC(=O)C1=C(c2ccccc2OCc2ccccc2)C[C@@H]2CC[C@H]1N2C(=O)NCc1ccc(C(C)(C)C)cc1 | -1
Nc1c(C(=O)OCC2CCCO2)c2nc3ccccc3nc2n1Cc1cccs1 (stereo not drawn) | 4
COC(=O)C1=C(c2ccc(OCc3ccccc3)cc2)C[C@@H]2CC[C@H]1N2C(=O)NCc1ccc([N+](=O)[O-])cc1 | 2
Cc1cc(/C=C2/C(=O)NC(=O)N(c3ccccc3)C2=O)c(C)n1-c1ccc(F)cc1 | 3
COCCOC(=O)c1c(N)n(Cc2ccc(OC)cc2)c2nc3ccccc3nc12 | 0
Cc1nc2c(=O)n(C)c(=O)nc-2n(C)n1 | 64* | TbREL1 confirm=89*
Cc1ccc(-c2cc(-c3ccccc3)cc(-c3ccccc3)[n+]2-c2ccc(C(=O)O)cc2)cc1 | -1
